Measurements from PubChem BioAssay AID624162 (National Center for Advancing Translational Sciences (NCATS), 2012).
Some of the results follow. Inconclusive results are not listed. The source made the active and inactive calls. Calls come from the whole dose curve; as a rule, active = well fitted inhibition curve with a large enough effect; inconclusive = small, poorly fitted or top-dose-only effect; inactive = no such curve, though single readings can be large or run the other way.

Each compound was assayed against Histone-lysine N-methyltransferase 2A (Homo sapiens) (UniProt Q03164) (assay: qHTS Fluorescence Polarization (FP) Assay for Inhibitors of MLL CXXC domain - DNA interaction: HTRF Assay). Conditions: MLL CXXC-DNA binding, biochemical; series mostly up to 172 µM.
Chain of Histone-lysine N-methyltransferase 2A (Homo sapiens) (Q03164 whole entry, looked up, the tested form may be a part): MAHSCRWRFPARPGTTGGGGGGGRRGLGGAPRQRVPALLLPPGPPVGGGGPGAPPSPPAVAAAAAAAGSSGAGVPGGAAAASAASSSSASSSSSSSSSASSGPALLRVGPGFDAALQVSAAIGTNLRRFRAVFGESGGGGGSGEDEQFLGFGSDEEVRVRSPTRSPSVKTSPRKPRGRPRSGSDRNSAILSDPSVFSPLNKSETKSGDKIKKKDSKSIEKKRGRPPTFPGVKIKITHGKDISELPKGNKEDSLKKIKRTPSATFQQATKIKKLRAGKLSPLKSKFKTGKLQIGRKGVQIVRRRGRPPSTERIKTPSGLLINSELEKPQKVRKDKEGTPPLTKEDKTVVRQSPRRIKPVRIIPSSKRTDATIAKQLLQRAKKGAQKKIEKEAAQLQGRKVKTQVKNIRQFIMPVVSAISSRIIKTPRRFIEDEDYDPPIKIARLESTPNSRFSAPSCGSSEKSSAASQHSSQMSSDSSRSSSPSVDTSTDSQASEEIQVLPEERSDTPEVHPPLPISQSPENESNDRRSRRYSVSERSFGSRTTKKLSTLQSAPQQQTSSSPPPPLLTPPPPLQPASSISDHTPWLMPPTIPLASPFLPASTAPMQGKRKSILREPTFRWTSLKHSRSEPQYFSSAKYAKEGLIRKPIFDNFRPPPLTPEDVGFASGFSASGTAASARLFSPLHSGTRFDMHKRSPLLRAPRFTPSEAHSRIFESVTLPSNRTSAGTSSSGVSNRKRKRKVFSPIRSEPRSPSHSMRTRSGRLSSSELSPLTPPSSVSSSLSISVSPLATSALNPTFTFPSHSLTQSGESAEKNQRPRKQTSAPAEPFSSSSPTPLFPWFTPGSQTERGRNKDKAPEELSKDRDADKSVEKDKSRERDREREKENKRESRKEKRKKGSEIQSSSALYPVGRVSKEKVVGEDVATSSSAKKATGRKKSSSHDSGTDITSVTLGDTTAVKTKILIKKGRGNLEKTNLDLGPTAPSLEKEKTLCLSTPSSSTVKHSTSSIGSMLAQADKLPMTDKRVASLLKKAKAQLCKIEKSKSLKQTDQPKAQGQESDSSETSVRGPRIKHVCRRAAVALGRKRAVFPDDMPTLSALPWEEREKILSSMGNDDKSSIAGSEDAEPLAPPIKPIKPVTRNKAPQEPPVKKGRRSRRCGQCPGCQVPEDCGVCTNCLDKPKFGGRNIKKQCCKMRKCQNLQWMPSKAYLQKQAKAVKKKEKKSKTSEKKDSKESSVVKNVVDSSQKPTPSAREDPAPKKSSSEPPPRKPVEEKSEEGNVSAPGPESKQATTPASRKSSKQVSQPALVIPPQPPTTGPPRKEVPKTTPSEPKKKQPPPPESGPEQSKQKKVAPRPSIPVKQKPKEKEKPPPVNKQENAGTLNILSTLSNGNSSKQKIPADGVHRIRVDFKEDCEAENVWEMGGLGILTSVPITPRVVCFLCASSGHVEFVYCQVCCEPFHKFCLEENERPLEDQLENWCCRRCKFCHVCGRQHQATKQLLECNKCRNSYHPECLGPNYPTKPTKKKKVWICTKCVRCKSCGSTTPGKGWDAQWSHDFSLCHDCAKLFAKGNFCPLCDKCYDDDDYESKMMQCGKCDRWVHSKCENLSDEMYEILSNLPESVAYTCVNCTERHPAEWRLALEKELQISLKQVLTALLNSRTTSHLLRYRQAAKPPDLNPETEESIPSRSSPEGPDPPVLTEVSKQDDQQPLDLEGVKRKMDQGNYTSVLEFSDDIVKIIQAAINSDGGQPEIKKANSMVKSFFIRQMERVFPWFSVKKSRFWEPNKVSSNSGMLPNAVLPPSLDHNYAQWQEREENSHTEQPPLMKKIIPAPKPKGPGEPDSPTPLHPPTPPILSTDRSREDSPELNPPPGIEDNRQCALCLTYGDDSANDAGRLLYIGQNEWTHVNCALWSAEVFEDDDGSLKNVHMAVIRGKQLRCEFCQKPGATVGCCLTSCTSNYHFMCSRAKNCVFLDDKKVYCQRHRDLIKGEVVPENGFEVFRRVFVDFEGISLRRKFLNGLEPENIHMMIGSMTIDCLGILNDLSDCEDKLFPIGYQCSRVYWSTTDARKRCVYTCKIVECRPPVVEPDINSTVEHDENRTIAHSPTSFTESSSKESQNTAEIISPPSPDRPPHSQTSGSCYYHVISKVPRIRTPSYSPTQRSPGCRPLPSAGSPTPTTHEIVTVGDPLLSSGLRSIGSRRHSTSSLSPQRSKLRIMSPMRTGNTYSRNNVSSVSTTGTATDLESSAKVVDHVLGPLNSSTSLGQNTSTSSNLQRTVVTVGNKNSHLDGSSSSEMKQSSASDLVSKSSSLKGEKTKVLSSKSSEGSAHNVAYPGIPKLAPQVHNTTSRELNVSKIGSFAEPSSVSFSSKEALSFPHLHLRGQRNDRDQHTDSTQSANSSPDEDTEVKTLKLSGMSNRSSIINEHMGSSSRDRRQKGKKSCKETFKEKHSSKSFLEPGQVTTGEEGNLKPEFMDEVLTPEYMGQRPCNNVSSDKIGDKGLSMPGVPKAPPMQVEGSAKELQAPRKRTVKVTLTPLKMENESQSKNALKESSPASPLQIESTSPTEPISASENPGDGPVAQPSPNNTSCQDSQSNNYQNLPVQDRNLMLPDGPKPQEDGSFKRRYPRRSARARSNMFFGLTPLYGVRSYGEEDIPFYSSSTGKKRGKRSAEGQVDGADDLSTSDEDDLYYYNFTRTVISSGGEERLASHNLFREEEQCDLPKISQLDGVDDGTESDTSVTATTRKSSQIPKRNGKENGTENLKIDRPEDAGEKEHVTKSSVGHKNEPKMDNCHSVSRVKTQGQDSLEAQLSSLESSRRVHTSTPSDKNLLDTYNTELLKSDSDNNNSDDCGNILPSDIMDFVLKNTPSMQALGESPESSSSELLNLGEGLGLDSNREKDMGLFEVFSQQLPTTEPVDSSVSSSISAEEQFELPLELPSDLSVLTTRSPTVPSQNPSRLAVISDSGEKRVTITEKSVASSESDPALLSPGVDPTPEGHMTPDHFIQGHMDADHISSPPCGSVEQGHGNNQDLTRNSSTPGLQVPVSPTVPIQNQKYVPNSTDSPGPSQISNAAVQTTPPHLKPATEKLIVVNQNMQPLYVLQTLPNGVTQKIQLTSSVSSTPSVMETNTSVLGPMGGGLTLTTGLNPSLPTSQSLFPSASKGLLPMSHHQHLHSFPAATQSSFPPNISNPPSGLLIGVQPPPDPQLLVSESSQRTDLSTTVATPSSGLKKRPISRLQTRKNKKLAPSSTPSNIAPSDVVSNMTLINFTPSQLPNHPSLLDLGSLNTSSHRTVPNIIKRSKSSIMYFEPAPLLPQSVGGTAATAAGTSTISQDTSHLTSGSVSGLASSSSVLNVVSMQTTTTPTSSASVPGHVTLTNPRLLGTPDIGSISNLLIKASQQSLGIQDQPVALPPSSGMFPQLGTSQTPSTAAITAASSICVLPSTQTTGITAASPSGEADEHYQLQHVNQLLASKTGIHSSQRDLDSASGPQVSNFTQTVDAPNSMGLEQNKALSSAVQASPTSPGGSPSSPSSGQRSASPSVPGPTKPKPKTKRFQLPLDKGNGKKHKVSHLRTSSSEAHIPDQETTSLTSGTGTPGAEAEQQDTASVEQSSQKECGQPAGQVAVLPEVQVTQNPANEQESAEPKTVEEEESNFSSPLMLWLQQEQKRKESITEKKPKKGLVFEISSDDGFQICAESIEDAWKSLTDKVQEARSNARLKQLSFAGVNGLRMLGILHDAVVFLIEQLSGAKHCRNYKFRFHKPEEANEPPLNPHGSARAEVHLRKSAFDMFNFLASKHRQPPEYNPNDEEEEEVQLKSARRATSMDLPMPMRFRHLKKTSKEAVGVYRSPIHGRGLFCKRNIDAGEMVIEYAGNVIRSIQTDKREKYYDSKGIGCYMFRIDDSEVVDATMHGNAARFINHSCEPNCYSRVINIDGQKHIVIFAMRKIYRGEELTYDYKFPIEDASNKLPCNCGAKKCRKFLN
Source text: The MLL (Mixed Lineage Luekemia) gene is involved in chromosomal translocation that results in either acute lymphoid leukemia (ALL) or acute myeloid leukemia (AML). Chromasomal translocation of MLL gene is responsible for the fusion of N-terminal MLL to more than 60 different partner genes in frame. Many of the MLL partner genes contain transcription activation domains or function as transcriptional activators. Despite the heterogeneity of fusion partners, the N-terminus of MLL fusion proteins always consists of the N-terminal menin binding motif and the CXXC domain. The MLL-CXXC domain specifically recognizes unmethylated CpG sequences of the HOX-A gene. Disruption of the MLL-CXXC and HOX-A gene interaction leads to down regulation of HOX-A gene expression and may potentially reverse leukemogenesis. We have miniaturized and optimized an in-vitro assay to screen for inhibitors of the MLL-CXXC domain and HOX-A DNA interaction, which could have utility in MLL fusion leukemias.
This is a hit validation assay that tests this hits identified in the primary screen in this secondary screen, using an HTRF a read-out.
NIH Molecular Libraries Probe Production Network [MLPCN]
NIH Chemical Genomics Center [NCGC]
PI Name: John Bushweller, University of Virgina
One microliter of 7microM GST-MLL-CXXC solution prepared in assay buffer (50 mM TRIS-HCl pH 7.5, 50 mM NaCl, 1 mM DTT, 0.05% BSA) was dispesed into a 1536 well plate. Compound solution and unlabeled HOX-A9 was tranferred into the assay plate using the Kalypsys 1536-pin tool and incubated at room temperature for 5 min. One microL of 50nM Biotinylated-HOX-A9 solution prepared in assay buffer was dispensed into the assay plate; centrifuge for 30 seconds at 1000 RPM; and incubated for 30 min at room temperature. Next, 3 microL/well detection reagent mixture of 2.8 nM Eu3+-Cryptate-anti-GST-AB and 100 nM Streptavidin linked XL665 (Cisbio, MA) was added. RT-FRET read was taken after 60min of room temp incubation using the PerkinElmer Envision plate reader equipped with Eu3+ HTRF optimized filter set; EX 337nm / EM […].
Note: nearly all actives have a fitted effect of over 80% in size.

outcome, inactive:
COc1ccc(S(=O)(=O)/N=C2\C=C(NS(=O)(=O)c3ccccc3)C(=O)c3ccccc32)cc1
COc1cc(/C=C2/C(=O)NN(c3ccc(F)cc3)C2=O)cc([N+](=O)[O-])c1O
COc1ccc(-c2onc3ccc(C(C)=O)cc23)cc1
O=C1NN(c2ccccc2)C(=O)/C1=C/c1ccc(-c2cccc(C(=O)O)c2)o1
